From ChEMBL document CHEMBL3988442, “University of Dundee, Small-Polar-MMV Screening Library” (2021)
About 900 (1.7%) of roughly 53,000 compounds showed an effect of 50% or more. The sample as a whole holds a higher share of strong results than the screen did.

Tested on: Mycobacterium tuberculosis
Assay: Cornell - Phenotypic assay to identify agents that inhibit growth of Mycobacterium tuberculosis
Assay type: functional
Parameters: scale not given: direction of the effect not stated beside the values
Settings: 10 mM as filed; unlikely as a test dose

Compound	Percent Effect [%]
Cc1ccnc(C2CCN(C(=O)c3cnn(C)c3)CC2)n1	19.18
COC(=O)c1ccc(Cn2cnc(C#N)n2)cc1	33.09
CCN(CC)C(=O)Nc1ccc(N2CCSCC2)cc1C	107.3
CN(C)c1ncc(NC(=O)N2CCC(CN3CCCC3)C2)cn1 (centres undefined)	-23.44
Cn1cc(-c2nc(C(=O)N3CCCC3c3cnn(C)c3)cs2)cn1 (centres undefined)	20.68
CCN1CCCc2cc(CN3CCc4c(nc(C)[nH]c4=O)C3)ccc21	3.807
COC(=O)c1cccc(CN(C)C(C)c2ccccn2)c1 (centres undefined)	21.51
CC(C)c1cc(NC(=O)CN2CCC(N3CCNC3=O)CC2)on1	6.075
COc1ccccc1C1(NCc2c(C)nc3c(C)cccn23)CCCC1.Cl	-17.64
CNC(=O)Cn1ccc2ccc(NC(=O)C(C)C)cc21	6.028
CCOc1ccccc1-c1cc(N)[nH]n1.Cl	108.1
CN(C)c1nccc(C2CCN(C3CCCCC3O)CC2)n1 (centres undefined)	-26.39
Cc1csc2c(C3CCN(CCOc4ccccc4F)CC3)nc(C)n12	-14.57
CC(=O)NCCCNCc1c(C)nn(CC(C)C)c1N(C)C	2.619
COc1ccc(C(=O)NS(=O)(=O)c2cc(Cl)sc2Cl)cc1OC(F)F	76.92
CC(C)C(=O)N1CCC(NCc2c(C(C)C)nn(C)c2N(C)C)CC1	31.79
Cc1cnn(CC2CN(CCc3cccs3)CCO2)c1 (centres undefined)	13.16
c1ccc(CN2CCC(CCNc3ncnc4c3CCNCC4)C2)cc1 (centres undefined)	21.24
Cc1cc(CN2CCN(CC3CC3)[C@@H]3CS(=O)(=O)C[C@@H]32)cc(C)c1O	106.4
COC(=O)COc1c(F)cc(Br)cc1C(C)=O	-28.15
COC(=O)C1=NOC(Cc2cc(OC)c3c(c2)OCO3)C1 (centres undefined)	104.6
NCCc1nc(N(Cc2cncs2)C2CC2)c2ccccc2n1	-19.06
CO[C@@H]1CCN(Cc2nccs2)C[C@@H]1Cc1cccc(C)c1.O=C(O)C(F)(F)F	58.64
Cc1cc(C)n(CCNc2ncnc3c2NC(=O)CN3)n1	18.99
CC(=O)Cn1nc(-c2ccccc2F)ccc1=O	6.771
CN(C)S(=O)(=O)NC1CC(=O)N(c2ccccc2Cl)C1 (centres undefined)	14.57

Compound	Percent Effect [%]
COc1ccccc1C(O)CNCc1c(C(C)C)nn(C)c1N(C)C (centres undefined)	50.62
c1cnc(N2CCCC(c3csc(Nc4cnccn4)n3)C2)nc1 (centres undefined)	29.09
CC(Nc1nc(-c2ccccc2)nc2c1CCNCC2)c1cccnc1 (centres undefined)	76.64
CN(C)Cc1cnn(-c2ccccc2C(=O)NCCC2CCCN2C)c1 (centres undefined)	17.58
CC1CCCN(C(=O)c2ccc(-c3ccco3)o2)C1 (centres undefined)	79.8
CNC(=O)C1(C)CN(Cc2cn(C)c3ccc(F)cc23)CCO1 (centres undefined)	75.75
COc1ccc2c(ccn2CC(=O)N2CCCC2Cn2cccn2)c1 (centres undefined)	24.26
Cc1cc(C(F)(F)F)nc(N2CCN3CCCC3C2)n1 (centres undefined)	-50.74
Cc1cc(-c2cnc(NC3CCCC3)nc2-c2ccco2)on1	78.21
CC(C)N1CCC(Cc2cncc(-c3cccc(C(=O)O)c3)n2)CC1	-33.1
O=C(O)C(F)(F)F.c1ccc(CN2CCC3(CC2)CC(Nc2nccs2)CO3)nc1 (centres undefined)	10.27
CNC(=O)C1CCCN(C(=O)c2cncs2)C1 (centres undefined)	43.16
CSCCC(NC(=O)c1ccco1)C(=O)N(C)Cc1ccsc1 (centres undefined)	-9.579
CN(Cc1cccnc1)[C@@H]1CN(c2ccccn2)[C@@H]2CCCO[C@H]12	3.977
CCN1Cc2cc3c(cc2NCCC1=O)OCO3	-32.17
Cl.Fc1ccc(F)c(CN2CCC(c3cc4ncccc4cn3)CC2)c1	106.2
CN(C)C(CNC(=O)c1nc(N2CCCC2)ncc1Cl)c1ccco1 (centres undefined)	22.7
Cc1noc(C)c1CNC(=O)Nc1ccc(N2CCOC(C)C2)cc1 (centres undefined)	103.9
CCCc1nc(N2CCC(C)CC2)c2c(n1)c(C)nn2CC	17.45
CCCS(=O)(=O)N1CC(=O)N(Cc2cccc(OC)c2OC)CC(O)C1 (centres undefined)	0.4174
COCC(O)CN1CCC(=O)N(CC=C(C)C)Cc2ccccc21 (centres undefined)	-1.382
CCCn1nnnc1COc1ccc(C(=O)OC)cc1OC	7.789
O=C(Cn1ccnc1)N1CCCC(OCc2cccnc2)C1 (centres undefined)	-41.24
Cc1noc(C)c1CN1CCO[C@H]2CNC[C@H]21.Cl.Cl	71.41
Cc1ccc(-c2noc(C3CCN3C(=O)c3ccn(C)n3)n2)s1 (centres undefined)	54.98
Cc1noc([C@H]2C[C@H]3OCC[C@H]3N(C3CCC3)C2)n1.O=C(O)C(F)(F)F	-34.16

Compound	Percent Effect [%]
O=C(NCC1CC1)c1nnc2ccc(Cl)cc2n1	99.3
O=C(COc1ccc(-c2ccccc2)nc1)NCC1CC1	18.89
O=C(Nc1cncc(Br)c1O)c1ccon1	105.3
CCC(C)N1CCc2nc(N3CCCC3)nc(NC(C)C)c2C1 (centres undefined)	-13.77
Cc1nonc1OCCNC(=O)COc1ccc(F)cc1F	26.66
CN(C)c1nccc(N2CCO[C@H]3CN(Cc4ccsc4)C[C@H]32)n1.O=C(O)C(F)(F)F	57.1
Cc1ccc(-c2nc(CCNCc3ccncc3)co2)cc1	55.33
Cc1nn(CCO)c(C)c1CNC1CCCCc2ccccc21 (centres undefined)	11.7
COc1ccc(CNC(=O)c2ccc(Br)cn2)cc1	8.291
Cn1cc(CNc2nc3cc(Cl)ccc3n2C)cn1	16.71
Cc1nccn1-c1nccnc1C1CCCN(C2CCCC2)C1 (centres undefined)	-26.29
CCc1nnc2sc(-c3cc(C(C)C)n[nH]3)nn12	-59.74
Nc1cc(N2CCOCC(Cc3ccc4[nH]ccc4c3)C2)ncn1 (centres undefined)	103.2
O=C1CCC(=O)N1CCOc1nc(-c2ccccc2Cl)no1	8.319
COCCN1CCCC(c2nc(C)n3c(C)c(C)sc23)C1 (centres undefined)	6.759
CCOC(=O)C1(Cc2ccccc2-c2ccccc2OC)CCNCC1.Cl	1.496
COc1ccccc1Nc1nc2c(C)nn(C)c2c(=O)n1C	-35.16
Cc1cnc(CN(Cc2ccccc2)CC(O)c2cccs2)cn1 (centres undefined)	-16.83
N#CCCn1nc(C(F)(F)F)c2c1CCCC2	-22.61
Cc1ccc(-c2cc(C(F)(F)F)nc(N3CCOCC3)n2)s1	4.079
Cn1ccc(NC(=O)CN2CCN(C3CCCC3)C(=O)C2)n1	47.35
COc1cccc(C(C)N2CCN(S(C)(=O)=O)CC2)c1 (centres undefined)	-32.99
COc1ccccc1CCC(=O)N1CCCC(OCc2cccnc2)C1 (centres undefined)	-21.64
COc1cc2nc(NCc3scnc3C)nc(N)c2cc1OC	13.16
O=C(Cc1cccc(Cl)c1)N[C@@H]1CCNC[C@H]1O	2.906
NC(=O)C1CCCN(c2ccc(CNC(=O)c3cnsn3)cc2)C1 (centres undefined)	-38.73

Compound	Percent Effect [%]
CC(Cn1cc(Cl)cn1)C(=O)Nc1ccc(CN2CCCCCC2)cc1 (centres undefined)	-18.96
NC1(c2nc(-c3cccs3)cc(=O)[nH]2)CCCCC1	-54.45
Cc1noc(NC(=O)c2ccc(Br)o2)n1	16.32
Cc1ccc(-c2ccccc2CC2(C(=O)NC(C)C)CCCNC2)cc1 (centres undefined)	60.07
Cc1ccc(C(=O)N2CCSCC2)cc1NC(=O)NCCO	4.458
CN(C)C(CNC(=O)c1cccc(C(N)=O)c1)c1ccccc1Cl (centres undefined)	-40.94
CCn1nc(C)c(CNC(=O)c2nnc3ccccc3n2)c1C	7.838
O=C(NC(Cc1ccsc1)c1nccs1)C1CC1 (centres undefined)	1.52
CC(=O)Nc1nc(C(=O)NCc2ccc(N3CCCCC3)cc2)cs1	-6.079
CCN(C)C(=O)c1cc(-c2cn(C(C)C)cn2)n2ccccc12	-58.24
Cc1noc(C)c1CNC(=O)N1CCCC(C)CC1 (centres undefined)	12.27
Cc1ccc(-c2cccc(N3CCC(NC4CCOCC4)CC3)c2)cc1	33.16
CN(Cc1c(F)cccc1Cl)C(=O)Cn1cnc(C#N)n1	14.48
NC(=O)C1CCN(c2nccc(-c3c[nH]nc3C3CCCCC3)n2)CC1	12.19
Cc1csc(CNc2cnn(C(C)C)c2)n1	-3.592
O=C(O)C(F)(F)F.O=C1[C@H]2CN(CC3CC3)C[C@H]2CN1Cc1cccc(F)c1	9.244
COCCC1(CNC(=O)Nc2ccc(-n3ccnn3)cc2)CCC1	75.09
N#Cc1cn[nH]c1NCc1cc(Cl)cc(Cl)c1O	4.06
Cc1cccc(OC2CCN(c3ccc(C#N)cn3)CC2)n1	4.434
CCCC(=O)N(CCCN1CCOCC1)c1nc2c(F)cccc2s1.Cl	7.328
C1CCN(CCN2CCCCC2C2OCCO2)CC1 (centres undefined)	10.52
O=C(COc1coc(CN2CCOCC2)cc1=O)c1ccc(Cl)cc1	4.659
O=C(c1cnn2c(-c3ccco3)ccnc12)N1CCCCCC1	38.47
CN1C(=O)C2(CC(=O)Nc3c2cnn3C(C)(C)C)c2ccccc21 (centres undefined)	16.17
Cc1[nH]ncc1CCCNC(=O)Nc1ccccc1	-14.63
CNC(=O)Nc1cnc2cc(Cl)ccc2c1O	-22.82
